In all, about 65,000 compounds went through this assay and about 2,100 (3.2%) showed an effect of 50% or more. The median lay at about -52%. The sample as a whole holds a higher share of strong results than the screen did.

In this experiment the test system is Plasmodium falciparum. Description: Screen against P. falciparum Asexual Blood Stage (ABS), at 5uM. Format: functional, Dd2. The conditions noted are these: tested at 5 uM.
Take `CCC(CNC(=O)CNC(C)=O)Oc1cccc(F)c1` (configuration not stated): the INHIBITION is 85%.

With `CO[C@H]1CCN(c2ncc(F)cn2)[C@@H]2CN(Cc3ccco3)C[C@H]12`, the INHIBITION is 63.7%.

For the molecule `CCOc1ccc(Br)cc1C1CCCCN1` (configuration not stated), the INHIBITION is given as 78.2%.

`CN(C)C[C@]12COC[C@H]1CN(Cc1ccc3ccccc3n1)C2`: the INHIBITION is given as 27.2%.

Take `CC(=O)C1(c2ccccc2)CCN(C(=O)c2ccc3nnnn3c2)CC1`: the INHIBITION is reported as -106%.

On to `Cn1cc(C2=CCN(CCCOc3ccc(C(N)=O)cc3)CC2)cn1`, for which the INHIBITION is listed as -64.5%.

As for `CN1CCC(c2cncc(Cl)n2)CC1`, the INHIBITION was -28.5%.

Consider `COc1cc(CNC(C)Cn2cccn2)cc2c1OCCO2` (configuration not stated), for which the INHIBITION stood at -31%.

As to `Cn1cc(CN2CCCC(CCc3ccc(F)cc3F)C2)cn1` (configuration not stated), the INHIBITION is on record as 89.3%.

Turning to `CC(Cn1cncn1)NCCN1CCc2ccccc21` (configuration not stated), the INHIBITION is reported as -71.4%.

Consider `CO[C@H]1CCN(Cc2cccc(C)n2)[C@@H]2CN(Cc3cccnc3)C[C@H]12`, for which the INHIBITION turned out to be 70.4%.

`CCOc1ccc(C2SCC(=O)Nc3c2c(=O)[nH]n3C(CC)CC)cc1` (configuration not stated): the INHIBITION is recorded as -144%.

Consider `CC(Cn1ccnc1)NCc1csc2c1CCCC2` (configuration not stated), for which the INHIBITION stood at 22.3%.

For `Clc1cc(Cl)cc(CN2CCC(NCc3ncc[nH]3)CC2)c1`, the INHIBITION is 84.7%.

With `COc1ccc(Cl)cc1CN(C)C(=O)CN1C(=O)CCC1C` (configuration not stated), the INHIBITION amounted to -38.8%.

For the molecule `CCc1nc(CC(=O)N2CCCC2CN2CCCC2)cs1` (configuration not stated), the INHIBITION is -48.9%.

For the molecule `CN(C)[C@@H]1CCN(C(=O)Cc2ccc(F)cc2)[C@H]1Cc1ccncc1`, the INHIBITION is recorded as 5.44%.

On to `Cc1cc(CN2CC[C@H]3OCC[C@@]3(C(=O)N3CCOCC3)C2)no1`, for which the INHIBITION is recorded as -53.6%.

Turning to `CN(C)CCNC(=O)C1Cc2nc(-c3ccccc3)sc2N1CC1CC1` (configuration not stated), the INHIBITION was 89.7%.

With `O=C1CSC(c2ccc(O)cc2)c2sccc2N1` (configuration not stated), the INHIBITION is -74.5%.

`O=C(Cc1ccccc1)N1CCN(CC(O)c2ccc(F)cc2)CC1` (configuration not stated): the INHIBITION is -118%.

As for `O=C1Nc2ccccc2C12CCN(Cc1ccccn1)CC2`, the INHIBITION is given as -45.4%.

Turning to `CN(C)C(=O)[C@@H]1C[C@@H]2CCN(Cc3ccncc3)C[C@@H]2O1`, the INHIBITION was -19.3%.

As for `COCCn1cncc1CN1CCC(C(C)=O)(c2ccccc2)CC1`, the INHIBITION was -20.6%.

As for `c1ccc(CO[C@@H]2CC[C@H]3[C@H]2OCCN3Cc2ccsc2)nc1`, the INHIBITION is reported as -80.3%.

For the molecule `CCN(CC1CN(Cc2nc(C3CC3)no2)CCO1)c1cccnn1` (configuration not stated), the INHIBITION is on record as 73.3%.

With `CCC(CN1CCN(C)CC1)NC(=O)C1(c2cccc(F)c2)CC1` (configuration not stated), the INHIBITION was 77.1%.

In the case of `CCc1ocnc1C(=O)N1CCC2(CC1)OCC(C)O2` (configuration not stated), the INHIBITION was -79.3%.

Take `Cc1nc(CN2C[C@@H]3CN(C(=O)Cc4ccccn4)C[C@@H]3C2)cs1`: the INHIBITION amounted to -41.5%.

`Cc1cc(N2CCCN(CCc3ccccc3)CC2)ccn1`: the INHIBITION is 87%.

Turning to `COC(=O)NCC1CCC2(CCNCC2)O1` (configuration not stated), the INHIBITION is -44.6%.

Take `CCN1C(=O)C2(CCN(CCN(C)C)CC2)c2ccccc21`: the INHIBITION is -56.2%.

`CCc1cc(N2CCN3CCCCC3C2)n2nccc2n1` (configuration not stated): the INHIBITION was 6.52%.

`Cc1cccc(CO[C@@H]2C[C@H]3CN(c4ncccn4)CCN3C2)n1`: the INHIBITION is listed as -75.8%.

In the case of `O=C1CO[C@@H]2CN(Cc3cccs3)C[C@H]2N1Cc1cccnc1`, the INHIBITION is recorded as -28.4%.

Turning to `NCCn1nc(C2CCN(Cc3ccccc3Cl)C2)c2nccnc21` (configuration not stated), the INHIBITION is 80.1%.

With `CN(C)[C@@H]1CCN(C(=O)Cc2cccs2)[C@H]1Cc1cnn(C)c1`, the INHIBITION is given as -4.87%.

As to `Cn1cc(CN2CC[C@H]3[C@H]2CC(=O)N3Cc2ccncc2)cn1`, the INHIBITION is on record as -2.65%.

As to `O=C1C[C@@H]2CC[C@H](CN1)N2C1CCOCC1`, the INHIBITION is -0.465%.

For `CN(Cc1ccco1)[C@@H]1CN(Cc2cccnc2)[C@@H]2CCCO[C@H]12`, the INHIBITION is listed as -40.9%.

Take `CC(C)(C)c1nc(CNC2CCCN(c3cccnn3)C2)no1` (configuration not stated): the INHIBITION stood at 83%.

On to `O=C([C@@H]1CC[C@@H]2[C@@H](CCN2Cc2ccncc2)O1)N1CCCCO1`, for which the INHIBITION was -84.8%.

For the molecule `O=C(Cc1cnccn1)N1C[C@@H]2CC[C@H]1CN(Cc1cscn1)C2`, the INHIBITION is recorded as -120%.

`Cc1nc(CN2CCCC2c2noc(C3CC3)n2)nc2ccccc12` (configuration not stated): the INHIBITION amounted to 78.7%.

Consider `Cc1ccccc1CC(=O)N1CCN(C2CCOC2=O)CC1` (configuration not stated), for which the INHIBITION is recorded as -126%.

On to `Cc1noc(C)c1CN1C[C@@H](OCC(=O)N(C)C)[C@H]2OCCC[C@H]21`, for which the INHIBITION was -76.4%.

In the case of `c1cncc(C(Cn2cnnc2)N2CCOCC2)c1` (configuration not stated), the INHIBITION is -88.3%.

Turning to `O=C(c1cscn1)N1CCC2(CN(Cc3ccncc3)C2)C1`, the INHIBITION is on record as -48%.

With `c1cnc(N2CC3(CCN(Cc4cccnc4)C3)C2)nc1`, the INHIBITION is -85.5%.

`CN(C)C(=O)CN1CCC2(CCCN(Cc3cccnc3)C2)C1=O` (configuration not stated): the INHIBITION came to -34%.

Take `CN(C(=O)Cc1ccn(C)c1)C1CCCN(C2Cc3ccccc3C2)C1` (configuration not stated): the INHIBITION was -32.4%.

On to `CCN(CC)Cc1ccccc1NC(=O)N(C)Cc1ccccc1O`, for which the INHIBITION is on record as 85%.

For the molecule `Cc1ccc2c(c1)C1(CCNCC1)CC2NC1CC1` (configuration not stated), the INHIBITION is 74.6%.

As for `Fc1ccccc1CC1CCN(Cc2ccccn2)CC1`, the INHIBITION is given as 70.4%.

Regarding `CCCOc1ccccc1C(N)CC(C)C` (configuration not stated), the INHIBITION is 75.1%.

Consider `Cc1ccc(N2C[C@@H]3OCCN(CC4CC4)[C@@H]3C2)nn1`, for which the INHIBITION is recorded as -167%.

`CC1C(=O)Nc2cccnc2N1S(=O)(=O)c1ccc(C#N)c(Cl)c1` (configuration not stated): the INHIBITION is -88.9%.

For `COc1ccccc1CC(=O)N1CCN(Cc2ccco2)C[C@@H]1C`, the INHIBITION is recorded as -101%.

`O=C(CCc1cscn1)N1CCC(C(=O)O)(c2ccccc2)CC1`: the INHIBITION is listed as -11.5%.

Turning to `Cc1cccc(CN2CCCC23CCNC3)n1` (configuration not stated), the INHIBITION is 15.6%.

Regarding `CN1CCN(C[C@H]2OC[C@@H]3CCN(Cc4ccsc4)C[C@@H]32)CC1`, the INHIBITION is 77.7%.

Consider `CCN1CCN(C)C(=O)C12CCN(C(=O)Cc1ccccn1)CC2`, for which the INHIBITION is reported as -113%.
